HEK293 tox – cytotoxic in the GLP-1 receptor inverse agonist counter-screen. HEK293 cAMP-luciferase reporter cells, luminescence, 24 h. Potency, µM (titrated, usually from 38.3 µM), for inactives: at the top dose activity change, negative = inhibition, most hits filed as inhibitors. actives 0.13% (n = 410,000);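 also: loss of luciferase light is scored as toxicity; potency is read from the fitted curve at half-maximal effect; % is scaled to controls: 0 for no effect and ±100 for the full control effect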
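Cells in DMEM/10% Nu serum/1% pen-strep, 1536-well format. Pre-incubated 12 h, dosed with 23 nL compound, incubated a further 24 h. Luciferase detection, 12 min at room temp, luminescence.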
D3 antag – antagonists of human D3 dopamine receptor; max response, negative = inhibition, %; actives 2.5% (n = 360,000); D3R cells, DiscoveRx beta-arrestin luminescence, antagonist mode; active compounds read low; AID 652054; P35462; in the data active = max response below about -50%; inconclusive = no clear call, values can overlap the other calls; also: % is scaled to controls: 0 for no effect and ±100 for the full control effect
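Cells plated overnight at 1500 cells/well, then exposed to library compounds with dopamine controls for 90 minutes at 37 degrees C. DiscoveRx reagent added for 30–60 minutes at room temperature; luminescence read, quantitative HTS format.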
D3 ag – activates the human D3 dopamine receptor. P35462. D3R DiscoveRx beta-arrestin cells, luminescence, 90 min. max activation, %. actives 0.58% (n = 410,000). AID 652048; in the data active = max activation above about 30%; also: 0% is about no effect
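Agonist-mode cell screen: cells plated at 1500/well and incubated overnight at 37 °C, then exposed to library compounds for 90 min at 37 °C. Detection reagent was added for 30–60 min at room temperature, and luminescence was read.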
ClpP mod – qHTS Assay for Activators of ClpP | ATP-dependent Clp protease proteolytic subunit (Bacillus subtilis (strain 168)), P80244 | purified B. subtilis ClpP, FRET peptide cleavage, 20 min | Potency, µM (titrated, usually from 57.5 µM), without a hit: at the highest dose activity change, negative = active | actives 1.9% (n = 340,000) | AID 651965, 2013; active = well fitted falling curve with a large enough effect; inconclusive = small, poorly fitted or top-dose-only effect; inactive = no such curve, though single readings can be large or run the other way; also: potency is read from the fitted curve at half-maximal effect; the source files actives as falling curves though it sought activators and does not explain the sign; nearly all actives have a fitted effect of over 65% in size
Target sequence (P80244 whole entry, looked up): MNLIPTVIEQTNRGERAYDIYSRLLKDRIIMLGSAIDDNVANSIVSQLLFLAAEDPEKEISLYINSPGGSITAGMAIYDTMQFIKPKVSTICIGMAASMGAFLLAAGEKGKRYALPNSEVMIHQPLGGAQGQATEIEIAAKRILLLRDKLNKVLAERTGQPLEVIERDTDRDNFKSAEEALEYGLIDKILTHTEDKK
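FRET quenching reversal measured ClpP activation: 10 microg/mL B. subtilis ClpP at pH 8 with the FRET-FV decapeptide, read at 430 nm after 320 nm excitation. The 20-min minus 0-min signal was scaled between DMSO/no-enzyme wells and ADEP (5.8 microM final).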
GLP-1R agonist – activates the human GLP-1 receptor. HEK293 GLP-1R CRE-luciferase, luminescence, 4-6 h; cells express a hypersensitive GLP-1R form. actives 0.007% (n = 380,000). Potency, µM (titrated, usually from 45.6 µM), for inactives: at the highest dose activation, usual class: activators. P43220; also: potency is read from the fitted curve at half-maximal effect; % of control where 0% means no effect
Target sequence (P43220 whole entry, looked up): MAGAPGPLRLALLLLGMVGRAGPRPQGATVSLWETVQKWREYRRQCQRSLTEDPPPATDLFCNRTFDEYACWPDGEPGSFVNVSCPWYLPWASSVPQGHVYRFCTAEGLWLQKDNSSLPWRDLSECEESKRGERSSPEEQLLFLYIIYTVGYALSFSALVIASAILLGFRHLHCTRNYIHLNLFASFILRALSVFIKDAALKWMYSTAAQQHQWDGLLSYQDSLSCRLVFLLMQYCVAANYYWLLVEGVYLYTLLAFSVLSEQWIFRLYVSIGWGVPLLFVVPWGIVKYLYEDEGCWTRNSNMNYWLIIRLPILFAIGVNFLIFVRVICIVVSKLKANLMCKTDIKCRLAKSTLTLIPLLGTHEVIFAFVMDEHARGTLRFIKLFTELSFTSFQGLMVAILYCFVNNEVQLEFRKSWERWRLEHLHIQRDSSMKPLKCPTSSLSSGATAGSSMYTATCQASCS
GLP1R inv ag – acts as inverse agonist at human GLP-1 receptor. P43220. Potency, µM (titrated, usually from 38.3 µM), for inactives: at the highest dose activity change, negative = inhibition, actives largely listed as inhibitors. HEK293 GLP-1R CRE-luciferase, luminescence, 24 h; GLP-1R form is constitutively active. actives 1.6% (n = 410,000). AID 624417; also: potency is read from the fitted curve at half-maximal effect; % is scaled to controls: 0 for no effect and ±100 for the full control effect; nearly all actives have a fitted effect of over 55% in size
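Luminescence readout: a drop in cAMP-driven luciferase signal flags inverse agonism at a constitutively active GLP-1R stably expressed in HEK293. Compound exposure lasted 24 hr at 37 deg C, 5% CO2.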
* hit, by the source's call; ? = inconclusive; . = no result given. Most compounds without a hit are left out; they make up all but 5.7% or so of the library. Unless noted, calls follow the shape of the dose curve; as a rule, active = well fitted curve in the direction sought with a large enough effect; inconclusive = small, poorly fitted or top-dose-only effect, or another doubt; inactive = no such curve, though single readings can be large; an effect the other way counts as inactive or inconclusive.

SMILES | HEK293 tox | D3 antag | D3 ag | ClpP mod | GLP-1R agonist | GLP1R inv ag
CN(C)S(=O)(=O)c1cc(NC(=O)CN2CCN(c3ccccc3F)CC2)ccc1Cl | 2.3% | -6.6 | 49.3* | . | 5.2% | ?
O=C(c1cc(C2CCCCN2S(=O)(=O)c2cccs2)on1)N1CCOCC1 (stereo unspecified) | -5.9% | 12.9 | 2.3 | -0.7% | 1.5% | -10.9%
COc1ccccc1NC(=O)CN1C(=O)c2cccc3cccc1c23 | 43.6% | . | -7.2 | 7.4% | . | 3.5%
COc1ccccc1N1CCN(Cc2ccsc2)CC1 | -4.2% | -92.2* | -9.8 | -2.9% | -3.9% | 0.0%
Cc1cc(/C=C2\SC(=S)N(Cc3ccco3)C2=O)c(C)n1-c1ccccc1 | 3.7% | -18.5 | -0.6 | -0.2% | -7.6% | 2.24µM*
Oc1cccc(C2c3[nH]c4ccccc4c3CCN2Cc2ccoc2)c1 (stereo unspecified) | -6.7% | -21.4 | -2.1 | -12.4% | -1.4% | ?
CC(=O)c1ccc(NS(=O)(=O)c2cccc(S(=O)(=O)c3ccc(Cl)cc3)c2)cc1 | 2.6% | . | -19.4 | -6.5% | . | -0.5%
C=CC1=C2C=C(C3CC3)N(CC3CC3)C=C2C(=O)C(C)(OC(=O)c2ccco2)C1=O (stereo unspecified) | -4.3% | 0.0 | -8.2 | -0.1% | -4.5% | 4.3%
CCSc1nc(-c2ccc(OC)cc2)nc2c1Cc1c(CO)cnc(C)c1O2 | 9.0% | . | 2.8 | -2.0% | . | 1.4%
CC1(C)CCCN(C(=O)N2c3ccccc3Sc3ccccc32)C1 | -5.1% | ? | -6.9 | -1.4% | 6.4% | 4.47µM*
O=C(Cn1nc(-c2ccc(Cl)cc2)ccc1=O)NCCc1ccccc1 | -18.1% | . | -13.9 | -8.0% | 1.4% | 6.4%
CCOC(=O)Nc1ccc2c(c1)N(CCCN(C)C)c1ccccc1CC2 | 2.7% | -26.0 | -10.1 | ? | -5.5% | 12.6µM*
CCOC(=O)c1[nH]c2cc3c(cc2c1NC(=O)CN1CCN(CCO)CC1)OCO3 | -7.5% | -10.9 | -3.6 | 25.1µM* | 4.7% | -11.5%
COc1cccc2c1cc1c(=O)n(CC(=O)NCc3ccc(C)o3)nc(C)n12 | 14.1% | . | 0.5 | ? | . | 9.7%
CCC(C)NCC(=O)Nc1ccc(-c2nc3cc(NC(=O)CNC(C)CC)ccc3o2)cc1 (stereo unspecified) | ? | 4.7 | 9.4 | 12.6µM* | 5.4% | -19.0%
Cc1ccc2c(c1)c(C1=c3ccccc3=NC1=O)c(O)n2C | -7.0% | -80.1* | -4.7 | -0.4% | -1.6% | -3.9%
CCc1cc2c(cc3c(=O)n(CCCC(=O)NCc4cccc(Br)c4)ncn32)s1 | 10.4% | . | 0.2 | -4.4% | . | 0.2%
C/C(=N\NC(=O)c1nnn(-c2nonc2N)c1-c1cccs1)c1ccc(O)cc1 | -20.6% | -0.6 | 5.0 | 15.3% | -1.5% | 7.94µM*
Cc1cccc(NC(=O)Cn2c(=O)n(Cc3ccccc3)c(=O)c3oc4ccccc4c32)c1C | -1.8% | . | 1.9 | -29.8% | . | -4.1%
Cn1c(=N)n(CC(O)c2cccc3ccccc23)c2ccccc21 (stereo unspecified) | ? | -8.7 | -6.6 | 8.91µM* | 17.4% | ?
Cc1cc(NCCN(C)C)n2nc(-c3cccs3)cc2n1 | 9.5% | -22.8 | -24.9 | 28.2µM* | -5.8% | 4.3%
Cc1ccc(S(=O)(=O)N/N=C/c2c(F)cccc2Cl)cc1 | -20.2% | -87.3* | -6.8 | 8.4% | -11.6% | 0.5%
Cc1cc(OCC(O)CN2CCN(c3ccccn3)CC2)cc(C)c1Cl (stereo unspecified) | -10.1% | -3.0 | 51.0* | -0.9% | -1.0% | 11.2µM*
COc1ccccc1NC(=O)NCCCN1CCN(c2ccc(F)cc2)CC1 | -10.0% | . | -21.4 | 0.4% | -2.0% | ?
Cc1c(NC(=O)COC(=O)c2cc3c4ccccc4n(C)c3s2)c(=O)n(-c2ccccc2)n1C | 15.9% | -23.3 | -1.5 | 25.1µM* | -3.5% | -27.0%
SMILES | HEK293 tox | D3 antag | D3 ag | ClpP mod | GLP-1R agonist | GLP1R inv ag
COc1ccc(-n2c(Cc3cccn3C)nnc2SCC(=O)Nc2cccc(OC)c2)cc1 | -15.1% | 3.6 | 4.8 | -0.5% | -10.3% | 13.0%
COc1ccc(OC)c(-c2cc(C(=O)Nc3cc(C)on3)no2)c1 | -21.1% | ? | -24.0 | ? | 1.3% | 1.2%
COc1ccc(OCC(=O)NCC(c2ccc(OC)cc2)N2CCCCC2)cc1 (stereo unspecified) | -3.0% | -61.7* | -17.1 | 1.4% | 4.6% | 9.5%
Cc1nc2ccc(NC(=O)C3(C)CCCN(C(C)C)C3)cc2o1 (stereo unspecified) | 2.6% | -5.0 | 1.0 | -2.3% | 4.0% | 13.6%
CCOC(=O)c1c(C)n(C)c2ccc(OC)c(NC(=O)CCN3CCC(Cc4ccccc4)CC3)c12 | 2.1% | -120.4* | -20.8 | -2.0% | -1.6% | -27.3%
COc1ccc(-c2[nH]c(-c3ccc(O)cc3)nc2-c2ccccc2)cc1 | -18.2% | . | -8.0 | 7.94µM* | . | ?
CCc1nnc(NC(=O)c2ccc(Cl)c(S(=O)(=O)N3CCc4ccccc43)c2)s1 | -12.4% | 96.8 | 1.9 | -4.0% | -14.7% | -18.1%
Cc1n[nH]c(=O)n(N=Cc2c[nH]c3ccccc23)c1=O | 6.2% | -3.5 | 1.2 | 0.8% | 4.7% | 8.0%
CCOC(=O)C1(CCc2ccccc2)CCN(Cc2ccc(C(=O)OC)cc2)CC1 | -5.0% | -69.5* | -20.0 | 0.1% | 6.7% | ?
CCc1nc2c(OCc3ccc(C(F)(F)F)cc3)cccn2c1N(C)C(=O)c1ccc(OC)cc1 | 1.6% | ? | -11.9 | 2.1% | 6.3% | ?
CSc1n[nH]c2nc3c(c(=O)n12)C1(CCCC1)Cc1ccccc1-3 | 104.4% | 0.4 | 1.3 | 28.2µM* | -4.4% | 21.6%
COc1cnc(-c2ccccn2)nc1Sc1ccc(C)cc1 | ? | -2.6 | -7.7 | . | 15.3% | ?
Oc1cccc(C2c3[nH]c4ccccc4c3CCN2Cc2ccc3c(c2)CCO3)c1 (stereo unspecified) | ? | 3.5 | -8.9 | -1.1% | 10.7% | 2.82µM*
O=C(Nc1ccc(Oc2ccccc2)cc1)c1ccc(F)c(S(=O)(=O)N2CCN(c3ccccc3F)CC2)c1 | -5.9% | . | 14.2 | -14.1% | . | ?
